This is part of a sample that, as a whole, favours compounds with a hit. Of some 79,000 tested, about 15% had one in any assay. Values without a mark were called inactive. The source made the active and inactive calls. Rule as the data show it: active = growth inhibition above about 70%; inactive = the rest.
How the values were obtained:
[1] = NCI Yeast Anticancer Drug Screen. Data for the rad52 strain (AID 147);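 also: 0% = growth of vehicle-treated control cultures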; conditions: S. cerevisiae rad52 mutant growth inhibition, hits give high values
Outline: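 Growth of repair-deficient yeast cells was compared between compound-treated and vehicle-treated cultures to give percent inhibition.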

[2] = NCI Yeast Anticancer Drug Screen. Data for the wt1 strain (AID 149);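 also: 0% = growth of vehicle-treated wt1 cultures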; conditions: S. cerevisiae wt1 strain (SPY 50644) growth inhibition, hits give high values
Outline: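 Measured: growth of wt1 yeast under compound versus vehicle treatment, reported as inhibition.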

[3] = NCI Yeast Anticancer Drug Screen. Data for the rad50EPP+ strain (AID 151);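 also: 0% = growth of vehicle-treated control cultures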; conditions: S. cerevisiae rad50 mutant strain, hits give high values
Outline: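 Measured: growth inhibition of rad50EPP+ yeast. Reference: vehicle-treated controls. Screen uses strains with defined genetic alterations in DNA damage repair or cell cycle control.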

[4] = NCI Yeast Anticancer Drug Screen. Data for the mgt1 strain (AID 153); conditions: S. cerevisiae mgt1 mutant growth inhibition, hits give high values
Outline: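 Compounds were applied to mgt1 mutant yeast, and growth was then compared against vehicle-treated control cultures to give percent inhibition.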

[5] = NCI Yeast Anticancer Drug Screen. Data for the rad50 strain (AID 155);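 also: 0% = growth of vehicle-only cultures of the same strain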; conditions: S. cerevisiae rad50 strain growth inhibition, hits give high values
Outline: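 Growth of the mutant yeast was measured after compound exposure and referenced to vehicle-treated cultures.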

[6] = NCI Yeast Anticancer Drug Screen. Data for the mec2-1 strain (AID 157); conditions: S. cerevisiae mec2-1 strain, hits give high values
Outline: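 Compounds were applied to mec2-1 yeast cells. Their growth was then compared with that of vehicle-treated cultures to give growth inhibition.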

[7] = NCI Yeast Anticancer Drug Screen. Data for the rad14 strain (AID 159);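 also: 0% = growth of vehicle-treated control cultures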; conditions: S. cerevisiae rad14 strain growth inhibition, hits give high values
Outline: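 Here, inhibition of yeast growth was measured after compound exposure, using a strain with a genetic defect in DNA damage repair and vehicle-treated cultures as the reference.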

[8] = NCI Yeast Anticancer Drug Screen. Data for the sgs1 mgt1 strain (AID 161);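 also: 0% = growth of cultures given vehicle only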; conditions: S. cerevisiae sgs1 mgt1 strain, hits give high values
Outline: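 This yeast growth screen uses a strain with defined DNA-repair lesions; compound-treated growth is compared with vehicle-treated growth.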

[9] = NCI Yeast Anticancer Drug Screen. Data for the CLN2oe strain (AID 163);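 also: 0% = growth of vehicle-only control cultures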; conditions: S. cerevisiae CLN2oe strain, hits give high values
Outline: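 Cells of an engineered yeast line with disturbed cell-cycle regulation are treated with compound. Inhibition of growth is then calculated relative to the vehicle-treated reference.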

[10] = NCI Yeast Anticancer Drug Screen. Data for the cln2 rad14 strain (AID 165);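 also: 0% = growth equal to vehicle treated cultures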; conditions: S. cerevisiae cln2 rad14 strain, hits give high values
Outline: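 Strain: cln2 rad14 yeast, altered in cell cycle control and DNA damage repair. Read-out: growth inhibition vs vehicle.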

[11] = NCI Yeast Anticancer Drug Screen. Data for the bub3 strain (AID 167); conditions: S. cerevisiae bub3 mutant strain, hits give high values
Outline: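 Whole-cell yeast assay. The mutant strain was incubated with compounds, and growth inhibition was determined by comparison with vehicle-treated cells.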

[12] = NCI Yeast Anticancer Drug Screen. Data for the wt2 strain (AID 169);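 also: 0% = growth of vehicle-treated yeast cultures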; conditions: S. cerevisiae wt2 strain growth inhibition, hits give high values
Outline: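 Growth of compound-treated yeast is measured and expressed as inhibition relative to vehicle-only controls.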

[13] = NCI Yeast Anticancer Drug Screen. Data for the mlh1 strain (AID 171);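 also: 0% = growth of vehicle-treated control cultures of the same strain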; conditions: S. cerevisiae mlh1 strain growth inhibition, hits give high values
Outline: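 Test agents were incubated with yeast bearing a defined DNA damage repair or cell cycle control alteration; values are growth inhibition normalised to vehicle-treated cultures.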

[14] = NCI Yeast Anticancer Drug Screen. Data for the sgs1 strain (AID 173);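 also: 0% = growth of vehicle-only control cultures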; conditions: S. cerevisiae sgs1 mutant, hits give high values
Outline: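 Strain with an altered DNA repair or cell cycle pathway exposed to compound. Growth then measured. Value = inhibition versus vehicle control.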

[15] = NCI Yeast Anticancer Drug Screen. Data for the mlh1 rad18 strain (AID 175); conditions: S. cerevisiae mlh1 rad18 strain growth inhibition, hits give high values
Outline: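 A repair-deficient yeast strain is exposed to test compound, and growth is scored relative to vehicle-treated controls.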

[16] = NCI Yeast Anticancer Drug Screen. Data for the rad18 strain (AID 177); conditions: S. cerevisiae rad18 mutant growth inhibition, hits give high values
Outline: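 DNA-repair-defective yeast; compound treatment; growth inhibition scored against vehicle.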

[17] = at 5.0 µM (retest, dose inferred, filed as 0.5)
[18] = at 50.0 µM (retest, dose inferred, filed as 5.0)

C=C(CN(C)C)C(=O)c1cc(C)ccc1C
growth inhibition ([1]; at 1.2 µM): 5% | growth inhibition ([1]; at 3.7 µM): 32% | growth inhibition ([1]; at 11.0 µM): 85% (active) | growth inhibition ([1]; at 33.0 µM): 99% (active) | growth inhibition ([1]; at 100.0 µM): 99% (active) | growth inhibition ([2]; at 1.2 µM): 8% | growth inhibition ([2]; at 3.7 µM): 23% | growth inhibition ([2]; at 11.0 µM): 56% | growth inhibition ([2]; at 33.0 µM): 98% (active) | growth inhibition ([2]; at 100.0 µM): 99% (active) | growth inhibition ([3]; at 1.2 µM): 1% | growth inhibition ([3]; at 3.7 µM): 9% | growth inhibition ([3]; at 11.0 µM): 32% | growth inhibition ([3]; at 33.0 µM): 80% (active) | growth inhibition ([3]; at 100.0 µM): 98% (active) | growth inhibition ([4]; at 1.2 µM): 2% | growth inhibition ([4]; at 3.7 µM): 19% | growth inhibition ([4]; at 11.0 µM): 80% (active) | growth inhibition ([4]; at 33.0 µM): 99% (active) | growth inhibition ([4]; at 100.0 µM): 99% (active) | growth inhibition ([5]; at 1.2 µM): 4% | growth inhibition ([5]; at 3.7 µM): 23% | growth inhibition [5, 17]: 24% | growth inhibition ([5]; at 11.0 µM): 83% (active) | growth inhibition ([5]; at 33.0 µM): 98% (active) | growth inhibition [5, 18]: 99% (active) | growth inhibition ([5]; at 50.0 µM): 99.4% (active) | growth inhibition ([5]; at 100.0 µM): 99% (active) | growth inhibition ([6]; at 1.2 µM): 17% | growth inhibition ([6]; at 3.7 µM): 38% | growth inhibition [6, 17]: 5% | growth inhibition ([6]; at 11.0 µM): 86% (active) | growth inhibition ([6]; at 33.0 µM): 99% (active) | growth inhibition [6, 18]: 99% (active) | growth inhibition ([6]; at 50.0 µM): 99.4% (active) | growth inhibition ([6]; at 100.0 µM): 99% (active) | growth inhibition ([7]; at 1.2 µM): 9% | growth inhibition ([7]; at 3.7 µM): 21% | growth inhibition ([7]; at 11.0 µM): 80% (active) | growth inhibition ([7]; at 33.0 µM): 99% (active) | growth inhibition ([7]; at 100.0 µM): 99% (active) | growth inhibition [8, 17]: 50% | growth inhibition [8, 18]: 99% (active) | growth inhibition ([8]; at 50.0 µM): 99.5% (active) | growth inhibition ([9]; at 1.2 µM): 10% | growth inhibition ([9]; at 3.7 µM): 22% | growth inhibition ([9]; at 11.0 µM): 40% | growth inhibition ([9]; at 33.0 µM): 98% (active) | growth inhibition ([9]; at 100.0 µM): 98% (active) | growth inhibition [10, 17]: 7% | growth inhibition [10, 18]: 99% (active) | growth inhibition ([10]; at 50.0 µM): 99.2% (active) | growth inhibition ([11]; at 1.2 µM): 5% | growth inhibition ([11]; at 3.7 µM): 28% | growth inhibition [11, 17]: 61% | growth inhibition ([11]; at 11.0 µM): 90% (active) | growth inhibition ([11]; at 33.0 µM): 99% (active) | growth inhibition [11, 18]: 99% (active) | growth inhibition ([11]; at 50.0 µM): 98.8% (active) | growth inhibition ([11]; at 100.0 µM): 99% (active) | growth inhibition ([12]; at 1.2 µM): 3% | growth inhibition ([12]; at 3.7 µM): 16% | growth inhibition ([12]; at 11.0 µM): 75% (active) | growth inhibition ([12]; at 33.0 µM): 99% (active) | growth inhibition ([12]; at 100.0 µM): 99% (active) | growth inhibition ([13]; at 1.2 µM): 12% | growth inhibition ([13]; at 3.7 µM): 32% | growth inhibition ([13]; at 11.0 µM): 89% (active) | growth inhibition ([13]; at 33.0 µM): 99% (active) | growth inhibition ([13]; at 100.0 µM): 99% (active) | growth inhibition ([14]; at 1.2 µM): 16% | growth inhibition ([14]; at 3.7 µM): 40% | growth inhibition ([14]; at 11.0 µM): 86% (active) | growth inhibition ([14]; at 33.0 µM): 99% (active) | growth inhibition ([14]; at 100.0 µM): 99% (active) | growth inhibition [15, 17]: 61% | growth inhibition [15, 18]: 99% (active) | growth inhibition ([15]; at 50.0 µM): 99.2% (active) | growth inhibition ([16]; at 1.2 µM): 16% | growth inhibition ([16]; at 3.7 µM): 37% | growth inhibition ([16]; at 11.0 µM): 86% (active) | growth inhibition ([16]; at 33.0 µM): 98% (active) | growth inhibition ([16]; at 100.0 µM): 99% (active)

c1ccc2c(c1)Oc1cccc3cccc-2c13
growth inhibition ([1]; at 1.2 µM): 5% | growth inhibition ([1]; at 3.7 µM): 3% | growth inhibition ([1]; at 11.0 µM): 5% | growth inhibition ([1]; at 33.0 µM): 38% | growth inhibition ([1]; at 100.0 µM): 58% | growth inhibition ([2]; at 1.2 µM): -11% | growth inhibition ([2]; at 3.7 µM): 1% | growth inhibition ([2]; at 11.0 µM): -8% | growth inhibition ([2]; at 33.0 µM): 3% | growth inhibition ([2]; at 100.0 µM): 10% | growth inhibition ([3]; at 1.2 µM): 11% | growth inhibition ([3]; at 3.7 µM): 8% | growth inhibition ([3]; at 11.0 µM): 34% | growth inhibition ([3]; at 33.0 µM): 43% | growth inhibition ([3]; at 100.0 µM): 63% | growth inhibition ([4]; at 1.2 µM): -1% | growth inhibition ([4]; at 3.7 µM): -8% | growth inhibition ([4]; at 11.0 µM): 1% | growth inhibition ([4]; at 33.0 µM): 16% | growth inhibition ([4]; at 100.0 µM): 27% | growth inhibition ([5]; at 1.2 µM): -2% | growth inhibition ([5]; at 3.7 µM): 8% | growth inhibition [5, 17]: 95% (active) | growth inhibition ([5]; at 11.0 µM): 5% | growth inhibition ([5]; at 33.0 µM): 23% | growth inhibition [5, 18]: 98% (active) | growth inhibition ([5]; at 50.0 µM): 67.2% | growth inhibition ([5]; at 100.0 µM): 62% | growth inhibition ([6]; at 1.2 µM): -6% | growth inhibition ([6]; at 3.7 µM): 4% | growth inhibition [6, 17]: 99% (active) | growth inhibition ([6]; at 11.0 µM): -3% | growth inhibition ([6]; at 33.0 µM): 2% | growth inhibition [6, 18]: 99% (active) | growth inhibition ([6]; at 50.0 µM): 17.6% | growth inhibition ([6]; at 100.0 µM): 20% | growth inhibition ([7]; at 1.2 µM): 0% | growth inhibition ([7]; at 3.7 µM): 6% | growth inhibition ([7]; at 11.0 µM): 21% | growth inhibition ([7]; at 33.0 µM): 36% | growth inhibition ([7]; at 100.0 µM): 39% | growth inhibition [8, 17]: 0% | growth inhibition [8, 18]: 43% | growth inhibition ([8]; at 50.0 µM): 47.6% | growth inhibition ([9]; at 1.2 µM): 18% | growth inhibition ([9]; at 3.7 µM): 16% | growth inhibition ([9]; at 11.0 µM): 8% | growth inhibition ([9]; at 33.0 µM): 14% | growth inhibition ([9]; at 100.0 µM): 18% | growth inhibition [10, 17]: 34% | growth inhibition [10, 18]: 20% | growth inhibition ([10]; at 50.0 µM): 25.4% | growth inhibition ([11]; at 1.2 µM): 6% | growth inhibition ([11]; at 3.7 µM): -6% | growth inhibition [11, 17]: -5% | growth inhibition ([11]; at 11.0 µM): -3% | growth inhibition ([11]; at 33.0 µM): 17% | growth inhibition [11, 18]: 55% | growth inhibition ([11]; at 50.0 µM): 56.4% | growth inhibition ([11]; at 100.0 µM): 36% | growth inhibition ([12]; at 1.2 µM): 2% | growth inhibition ([12]; at 3.7 µM): 0% | growth inhibition ([12]; at 11.0 µM): 1% | growth inhibition ([12]; at 33.0 µM): 15% | growth inhibition ([12]; at 100.0 µM): 36% | growth inhibition ([13]; at 1.2 µM): 7% | growth inhibition ([13]; at 3.7 µM): 15% | growth inhibition ([13]; at 11.0 µM): 14% | growth inhibition ([13]; at 33.0 µM): 31% | growth inhibition ([13]; at 100.0 µM): 52% | growth inhibition ([14]; at 1.2 µM): 11% | growth inhibition ([14]; at 3.7 µM): 13% | growth inhibition ([14]; at 11.0 µM): 13% | growth inhibition ([14]; at 33.0 µM): 39% | growth inhibition ([14]; at 100.0 µM): 60% | growth inhibition [15, 17]: 100% (active) | growth inhibition [15, 18]: 99% (active) | growth inhibition ([15]; at 50.0 µM): 42.7% | growth inhibition ([16]; at 1.2 µM): 22% | growth inhibition ([16]; at 3.7 µM): 26% | growth inhibition ([16]; at 11.0 µM): 25% | growth inhibition ([16]; at 33.0 µM): 56% | growth inhibition ([16]; at 100.0 µM): 71% (active)
